Screens as filed in PubChem BioAssay.
The list is not random: actives were taken first. Their share in the collection is about 4.2%.
Hsp90 Hop PPI: changes Hsp90-Hop TPR2A binding signal, up or down | AlphaScreen TPR2A-His6 binding biotin-Hsp90 C-terminal peptide | 71,000 compounds, 0.44% hits | Potency, µM (titrated, usually from 57 µM), inactives show top-dose activity change, negative = inhibition; active = well fitted curve in either direction with a large enough effect; inconclusive = small, poorly fitted or top-dose-only effect, or another doubt; also: potency is read from the fitted curve at half-maximal effect; % is scaled to controls: 0 for no effect and ±100 for the full control effect
15-hLO inh: blocks human 15-lipoxygenase activity | P16050 | purified 15hLO-1, xylenol orange hydroperoxide absorbance | Potency, µM (series often up to 57.1 µM), inactives show at the top dose activity change, negative = inhibition, most hits filed as inhibitors | 74,000 compounds, 1.4% hits; also: potency is read from the fitted curve at half-maximal effect; % is scaled to controls: 0 for no effect and ±100 for the full control effect; nearly all actives have a fitted effect of over 55% in size
Target sequence (P16050 whole entry, looked up): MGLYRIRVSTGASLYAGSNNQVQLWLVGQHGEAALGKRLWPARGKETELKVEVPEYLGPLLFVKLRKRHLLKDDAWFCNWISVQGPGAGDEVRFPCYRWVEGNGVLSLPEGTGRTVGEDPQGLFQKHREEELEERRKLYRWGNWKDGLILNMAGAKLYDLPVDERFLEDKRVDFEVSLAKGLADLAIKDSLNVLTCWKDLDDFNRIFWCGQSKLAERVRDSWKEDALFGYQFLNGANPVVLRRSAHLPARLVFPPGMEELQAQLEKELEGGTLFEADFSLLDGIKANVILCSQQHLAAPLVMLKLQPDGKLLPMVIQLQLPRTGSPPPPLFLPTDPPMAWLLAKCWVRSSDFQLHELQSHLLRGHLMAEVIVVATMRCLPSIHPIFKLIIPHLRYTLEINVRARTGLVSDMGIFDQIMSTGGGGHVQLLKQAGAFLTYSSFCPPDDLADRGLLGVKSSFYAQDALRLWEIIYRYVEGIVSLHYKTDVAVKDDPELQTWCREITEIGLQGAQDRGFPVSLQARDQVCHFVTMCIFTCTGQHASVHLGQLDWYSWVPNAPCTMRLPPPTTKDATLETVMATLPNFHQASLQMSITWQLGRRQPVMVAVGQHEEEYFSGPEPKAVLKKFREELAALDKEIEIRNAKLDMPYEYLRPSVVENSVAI
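Inhibition is scored from a chromogenic endpoint. After 15 min enzyme-compound contact, arachidonic acid (50 uM final) reacts 6 min with 40 nM 15hLO-1 at room temperature, then Fe-XO reagent is added for 30 min and absorbance ratio recorded.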
ERK AVP inh: vasopressin-driven ERK pathway inhibition; HEK293-V1b, vasopressin-stimulated pERK AlphaScreen; Potency, µM (doses to about 57.5 µM), for inactives: top-dose activity, negative = inhibition, most hits filed as inhibitors; 72,000 compounds, 0.99% hits; also: potency is read from the fitted curve at half-maximal effect; % is scaled to controls: 0 for no effect and ±100 for the full control effect; nearly all actives have a fitted effect of over 55% in size
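Overnight-seeded V1b-HEK293 cells in 1% FBS got compound, then vasopressin (25 nM final, 5 min, 37C), then lysis buffer. AlphaScreen detection of phospho-ERK; activity normalized to basal and full-stimulation controls.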
TsaE inh: displaces an ADP probe from E. coli YjeE (TsaE); Potency, µM; 71,000 compounds, 0.05% hits; purified YjeE enzyme, qHTS inhibition assay
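Purified YjeE (10 uM) with BODIPY Texas Red-labeled ADP probe (2 uM); compounds pin-transferred, 15 min at room temperature. Binding inhibition read as decreased fluorescence polarization; ADP titration as control.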
Tau filament bind: binds recombinant human tau filaments. P10636. recombinant tau filaments, thioflavin S fluorescence, 15 h; filaments grown with octadecylsulfate alongside compound. Potency, µM (series often up to 57.1 µM), without a hit: at the highest dose activity change, negative = inhibition. 71,000 compounds, 2% hits. AID 596;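 also: potency is read from the fitted curve at half-maximal effect; % is scaled to controls: 0 for no effect and ±100 for the full control effect; actives lower thioflavin S fluorescence by blocking filaments or displacing dye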
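Thioflavine S fluorescence (ex 450, em 510 nm) reports filaments formed from 1 uM human tau plus 30 uM ODS over 15 h at 37 C (10 mM HEPES pH 7.4, 100 mM NaCl, 5 mM DTT); compounds displacing dye or blocking filaments lower signal.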
DNA Pol III inh: inhibitors of bacterial DNA polymerase III holoenzyme. Potency, µM (top dose mostly 57.1 µM), without a hit: top-dose activity change, negative = inhibition. 71,000 compounds, 0.25% hits. reconstituted DNA polymerase III holoenzyme replication, biochemical. AID 603; also: potency is read from the fitted curve at half-maximal effect; % is scaled to controls: 0 for no effect and ±100 for the full control effect
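Reconstituted *E. coli* holoenzyme (0.35 nM Pol III, 1 nM beta, 154 nM SSB, 2 nM primase) was preincubated with compound for 15 min at RT. Synthesis on 1.4 nM ssM13Gori ran 35 min, then was stopped with PicoGreen/EDTA and read as dsDNA fluorescence.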
The depositor's hits bear a star; i = inactive; ? = inconclusive; . = no result given; [ ] = remark or other dose. Unless noted, calls follow the shape of the dose curve; as a rule, active = well fitted curve in the direction sought with a large enough effect; inconclusive = small, poorly fitted or top-dose-only effect, or another doubt; inactive = no such curve, though single readings can be large; an effect the other way counts as inactive or inconclusive.

SMILES	Hsp90 Hop PPI	15-hLO inh	ERK AVP inh	TsaE inh	Tau filament bind	DNA Pol III inh
CCCCCCNC(=O)Nc1ccc(S(=O)(=O)Nc2ccc(CCNC[C@H](O)COc3ccc(O)cc3)cc2)cc1	.	7.94µM*	-12.1%	.	.	.
COc1cccc(-c2cc(NCc3cnc(C)cn3)ncn2)c1	-1.0%	?	-22.8%	i	5.3%	1.7%
CCCn1c(CN2CCCCC2CC)nc2c1c(=O)n(C)c(=O)n2C (stereo not drawn)	?	14.0%	.	i	7.4%	0.4%
COc1ccc(N(CC(=O)Nc2cccc(SC)c2)S(C)(=O)=O)cc1	2.3%	-2.9%	-3.3%	i	-8.1%	1.8%
CC(C)C(=O)NC(c1ccco1)c1ccc2cccnc2c1O (stereo not drawn)	10µM*	-21.2%	?	i	48.9%	-7.1%
Nc1ccc(O)cc1C(=O)OCC(=O)C12CC3CC(CC(C3)C1)C2	-7.6%	12.6µM*	-2.4%	i	-26.8%	0.0%
COc1cc2[nH]c(=S)n(C3CCCC3)c(=O)c2cc1OC	-1.1%	15.8µM*	?	i	39.7%	-1.7%
Cc1ccc(O)c(C(=O)CC(=O)c2cccc(F)c2)c1	-25.6%[11 µM]	-17.0%[11.4 µM]	7.1%	i	2µM*	1.1%[11.4 µM]
Cc1ccc(NC2c3ncccc3C(=O)N2c2ccccc2C)cc1C (stereo not drawn)	-9.4%	25.1µM*	?	i	?	-0.8%
COc1ccc(C(=O)c2cn[nH]c2-c2cc(Cl)ccc2O)cc1	-0.3%	20µM*	39.8µM*	i	-3.9%	-2.4%
O=C(CN1C2=NCCN2c2ccccc21)C12CC3CC(CC(C3)C1)C2	-2.7%	-26.1%	-14.8%	i	38.2%	2.3%
Cc1ccc(-c2cc(C(=O)NCc3ccco3)c3ccccc3n2)o1	-13.4%	?	13.5%	i	-6.3%	-13.2%
COC(=O)c1ccc(/C=N/n2cnnc2)cc1	-4.8%	14.6%	-1.0%	i	-0.2%	-2.5%
Oc1c(C(Nc2nc3ccccc3s2)c2ccco2)ccc2cccnc12 (stereo not drawn)	?	32.8%	?	i	-29.3%	0.4%
C=C[C@](C)(O)CCC1C(=C)CC(OC(C)=O)C2C(C)(C)CCCC12C (stereo partly drawn)	.	-69.5%	?	.	.	.
Cc1ccc2nsnc2c1S(=O)(=O)N1CCN(CCc2ccccc2)CC1	-3.3%	-2.2%	?	i	25.1µM*	-6.6%
COc1cc(OC)c(OC)cc1CNc1cc(C)ccc1OC	?	-3.4%	25.1µM*	i	?	-1.9%
Cn1c(=O)c(-c2cc(F)cc(F)c2)nc2cnc(Oc3cccc(Cl)c3)nc21	-2.0%	-9.5%	?	i	10µM*	4.5%
CCn1c(SCC(=O)Nc2nc3c(s2)CCCC3)nnc1-c1ccccc1	-12.1%	-16.7%	31.6µM*	i	26.9%	3.3%
CC1Cc2ccccc2N1C(=O)Cn1nc(C(=O)O)c2ccccc2c1=O (stereo not drawn)	-5.9%	1.3%	-20.3%	i	-0.7%	-3.1%
Nc1ccccc1-c1nnc(SCc2ccccc2F)[nH]c1=O	-2.0%	-3.6%	-19.0%	i	15.8µM*	-0.4%
CCC(c1nnnn1CC1CCCO1)N(CCN1CCOCC1)Cc1cc2cc(C)ccc2[nH]c1=O (stereo not drawn)	-2.9%	3.16µM*	19.6%	i	28.6%	-4.1%
COc1cccc(-c2nccc(NCc3cccc(C)c3)n2)c1	4.2%	2.4%	-28.5%	i	2.2%	-10.4%
COc1cccc2c1C(=O)c1c(O)c3c(c(O)c1C2=O)C[C@](O)(C(=O)CO)C[C@@H]3O[C@H]1C[C@H](N)[C@@H](O)[C@H](C)O1	-3.4%[11 µM]	.	.	i	-1.4%[11.4 µM]	3.2%[11.4 µM]
CCCCCCC(=O)O	-0.8%	-2.3%	24.5%	i	-0.1%	0.2%
SMILES	Hsp90 Hop PPI	15-hLO inh	ERK AVP inh	TsaE inh	Tau filament bind	DNA Pol III inh
O=C(O)c1ccc(N[C@H](c2ccccc2)c2ccc3cccnc3c2O)cc1	-18.7%[11 µM]	-26.5%[11.4 µM]	-21.1%[11.5 µM]	i	-4.8%[11.4 µM]	-11.6%[11.4 µM]
O=C(COC(=O)c1cccc(S(=O)(=O)N2CCN(c3ccccc3)CC2)c1)NCc1ccco1	?	25.1µM*	19.6%	i	49.5%	-13.8%
Oc1ccc(-c2nc(-c3ccc(O)c(O)c3)cs2)cc1	-7.6%	1.58µM*	?	i	?	-2.2%
Cc1ccc(C(=O)c2cc3c(cc2N)OCCO3)cc1	?	-12.7%	-28.2%	i	12.6µM*	-7.1%
O=C1c2ccccc2C(=O)N1Cc1ccc2c(c1)OCO2	7.6%	-0.7%	8.7%	i	-10.3%	-2.7%
CCOc1cc(-c2cc(-c3ccc(N)cc3)nc(N)c2C#N)ccc1O	?	25.1µM*	?	i	31.6µM*	-6.0%
Cc1cccc(NC(=O)Nc2ccc(C#N)cc2)n1	-1.9%	-3.9%	-0.8%	i	118.2%	25.1µM*
Cn1c(=O)[nH]c(=O)c2c1nc(SCC(=O)O)n2CCc1ccccc1	-2.4%	6.31µM*	-19.6%	i	15.1%	-3.8%
COc1ccc(-c2cc(CCCC(=O)NCc3ccccn3)no2)cc1	-5.5%[2.3 µM]	2.0%	-11.6%	i	17.7%	-5.1%
O=C1c2oc3ccc(Cl)cc3c(=O)c2C(c2cccc(Br)c2)N1CCO (stereo not drawn)	?	20.8%	-6.8%	i	9.1%	-6.8%
Cc1cc(Nc2ccccc2N2CCOCC2)n2ncnc2n1	-10.7%	17.1%	-9.0%	i	20µM*	-6.0%
Cc1ccc2[nH]c(=O)c(C(c3nnnn3CC3CCCO3)N3CCCc4ccccc43)cc2c1 (stereo not drawn)	-7.1%	1.26µM*	-19.7%	i	18.4%	-5.7%
C[C@@H](C(=O)O)[C@@H]1C[C@@]1(C)[C@@H](NC(=O)OCc1ccccc1)c1ccccc1	-2.3%	.	-21.9%	i	2.8%	-10.4%
Cc1ccc(-c2cc(C(=O)NCCCn3ccnc3)c3cc(Br)ccc3n2)o1	-19.5%	?	?	i	15.8µM*	-14.9%
CCOc1ccc(C2N(c3ccc(F)cc3)C(=O)C3CCCN32)cc1 (stereo not drawn)	1.3%	0.6%	-19.3%	i	12.3%	-1.2%
COc1ccc(C2=NOC(C(=O)Nc3cc(Br)ccc3O)C2)cc1OC (stereo not drawn)	-0.2%	-27.1%	10µM*	i	129.2%	3.1%
O=C(CC1N=C2c3ccccc3N=C(SCc3ccc(Cl)cc3)N2C1=O)NCc1ccco1 (stereo not drawn)	-11.8%	25.1µM*	7.3%	i	-1.2%	-3.8%
CCOC(=O)c1[nH]c(C)c(/C(O)=C2\C(=O)C(=O)N(CCN(C)C)C2c2cccc(OC)c2OC)c1C (stereo not drawn)	-3.4%	-2.0%	-4.3%	i	11.4%	-2.3%
COc1ccccc1NC(=O)c1ccc(NS(C)(=O)=O)cc1	-4.6%	-3.1%	-22.6%	i	6.2%	2.0%
